# The list is not random: actives were taken first. Their share in the collection is about 6.7%.
# Pf Dd2 inh = P. falciparum Dd2 growth inhibition; SYBR Green, 72 h; active compounds read low; activity change, % at 10 µM; hit rate 2.3% among 94,000; in the data active = activity change below about -80%; inconclusive = no clear call, values can overlap the other calls
# C diff HTS = C. difficile growth inhibition. Clostridium difficile clinical isolate growth, OD600, 24 h; active compounds read low. growth activity, negative = inhibition, % at 16 µg/mL (by protocol). hit rate 0.25% among 86,000;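 active = mean growth activity at or below -80% and every replicate also at or below -80%; inconclusive = mean at or below -80% but some replicate above -80%; inactive = mean growth activity above -80%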;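 note: 0% = DMSO wells and -100% = levofloxacin 16 µg/mL wells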
# T cruzi growth-1 = blocks T. cruzi growth in NIH3T3 culture; hit rate 5.9% among 77,000; T. cruzi beta-gal in NIH3T3, GalScreen luminescence, 90 h; inhibition, % at 8.34 µM; AID 624255;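 active = mean inhibition above about 93%, with at least 55% of replicates each passing it, limit read from the data, passing the limit was not always enough; inconclusive = only one of those two conditions holds; inactive = neither condition holds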
# T cruzi growth-2 = Trypanosoma cruzi proliferation inhibition. shares compounds with T cruzi growth-1. T. cruzi beta-gal in NIH3T3, GalScreen luminescence, 90 h. inhibition, % at 8.35 µM. hit rate 72% among 5,600. AID 651739;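 active = mean replicate inhibition above about 95% and at least 55% of replicates individually reaching it, limit read from the data; inconclusive = only one of the two criteria is met; inactive = neither criterion is met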
# T cruzi growth-3 = Trypanosoma cruzi proliferation inhibition | shares compounds with T cruzi growth-1 | T. cruzi beta-gal in NIH3T3, GalScreen luminescence, 90 h | inhibition, % at 2.09 µM | hit rate 21% among 5,600 | AID 651740;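 active = mean inhibition above about 95%, with at least 55% of replicates also reaching it, limit read from the data; inconclusive = meets just one of the two conditions; inactive = meets neither condition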;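 note: plate controls were neutral control median for no effect and positive control median for full effect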
# NIH3T3 tox = cytotoxicity in mouse NIH/3T3 fibroblasts. hit rate 14% among 5,600. NIH/3T3 viability, CellTiter-Glo ATP luminescence, 90 h. shares compounds with T cruzi growth-1. cytotoxicity (signal decrease), % at 8.35 µM;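 active = mean signal decrease across replicates above about 35% based on untreated-well scatter, with enough replicates individually passing, limit read from the data; inconclusive = no rule stated though some were filed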;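 note: 0% = median of neutral control wells and 100% = median of positive control wells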
# NIH3T3 tox 2 = NIH/3T3 (mouse) viability loss; shares compounds with T cruzi growth-1; AID 651744; hit rate 56% among 5,600; NIH/3T3 viability, CellTiter-Glo ATP luminescence, 90 h; inhibition, % at 24.9 µM;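 active = mean loss of cell viability signal at or above a set limit, and enough replicates individually reaching it; inconclusive = meets only the mean limit or only the replicate share; inactive = meets neither condition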;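 note: 0% = median of neutral control wells and 100% = median of positive control wells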
# Active calls of the source: *; ? = inconclusive; . = not tested or not shown.
SMILES,Pf Dd2 inh,C diff HTS,T cruzi growth-1,T cruzi growth-2,T cruzi growth-3,NIH3T3 tox,NIH3T3 tox 2
C[C@@H]1CN([C@@H](C)CO)C(=O)c2cc(NC(=O)Nc3ccccc3)ccc2O[C@H]1CN(C)C(=O)Nc1cccc2ccccc12,6,-2,1,.,.,.,.
Cc1ccccc1-c1ccc([C@@H]2[C@H](CO)N3CCCCN(C(=O)CN4CCOCC4)C[C@@H]23)cc1,-34,-3,101*,84,47,36*,32*
CCCC#Cc1ccc2c(c1)O[C@H](CN(C)C(=O)NC(C)C)[C@@H](C)CN([C@@H](C)CO)S2(=O)=O,-23,3,36,.,.,.,.
O=C(Cc1ccncc1)N1CC(=O)N2[C@@H](CO)[C@H](c3ccc(Br)cc3)[C@@H]2C1,56,-2,.,.,.,.,.
C[C@@H]1CN([C@H](C)CO)C(=O)Cc2cc(NC(=O)NC3CCCCC3)ccc2O[C@H]1CN(C)CC1CC1,21,-6,-17,.,.,.,.
CCCC(=O)Nc1ccc2c(c1)C(=O)N(C)[C@@H]1CC[C@@H](CC(=O)NCc3ccccc3F)O[C@H]1CO2,-2,5,-8,.,.,.,.
CC(C)NC(=O)Nc1ccc2c(c1)C(=O)N([C@H](C)CO)C[C@@H](C)[C@@H](CN(C)Cc1ccccc1)OCCCC[C@@H](C)O2,31,4,36,.,.,.,.
C[C@@H]1CN([C@@H](C)CO)C(=O)c2cc(NC(=O)Nc3ccc4c(c3)OCO4)ccc2O[C@@H](C)CCCCO[C@@H]1CN(C)S(=O)(=O)c1ccc(Cl)cc1,-79,7,48,.,.,.,.
Cc1ccc(S(=O)(=O)N(C)C[C@@H]2OCCCC[C@@H](C)Oc3ccc(NC(=O)CCCN(C)C)cc3C(=O)N([C@H](C)CO)C[C@@H]2C)cc1,4,.,-36,.,.,.,.
C[C@@H]1CCCCO[C@@H](CN(C)S(=O)(=O)c2ccccc2)[C@@H](C)CN([C@H](C)CO)C(=O)c2cc(NC(=O)Nc3cccc4ccccc34)ccc2O1,1,2,26,.,.,.,.
CCC(=O)N1CC[C@@H]2[C@H]1c1cc(-c3cccc(F)c3)ccc1N(C)[C@@H]2CO,11,-11,90,.,.,.,.
C[C@H](CO)N1C[C@H](C)[C@@H](CN(C)C(=O)Cc2ccccc2)OCCCC[C@H](C)Oc2ccc(NC(=O)c3ccccc3)cc2C1=O,32,-6,42,.,.,.,.
CCCN(C)C[C@@H]1Oc2cc(C#Cc3ccc(OC)cc3)ccc2S(=O)(=O)N([C@H](C)CO)C[C@@H]1C,-62,6,95,.,.,.,.
CN(C)C(=O)c1cccc(-c2ccc([C@H]3[C@@H](CO)N4CCCCN(C(=O)C5CCCC5)C[C@H]34)cc2)c1,11,-2,103*,98*,92,3,-3
CC(C)CC#Cc1ccc2c(c1)O[C@@H](CN(C)Cc1ccncc1)[C@H](C)CN([C@H](C)CO)S2(=O)=O,-76,21,129*,93,105*,61*,104*
C[C@@H]1CN([C@H](C)CO)S(=O)(=O)c2ccc(Br)cc2O[C@@H]1CN(C)S(=O)(=O)c1ccccc1,2,20,.,.,.,.,.
COc1ccc2c3c(n(C)c2c1)[C@@H](CO)N(Cc1ccc2c(c1)OCO2)CC31CCN(C(=O)c2ccc3c(c2)OCO3)CC1,-76,1,.,.,.,.,.
N#C[C@H]1[C@@H](c2ccc(/C=C/c3ccccc3)cc2)[C@@H](CO)N1C(=O)C1CCCCC1,-25,16,98*,96*,?,15,90*
C[C@@H]1CCCCO[C@@H](CN(C)CC2CCCCC2)[C@H](C)CN([C@@H](C)CO)C(=O)c2cc(NC(=O)Nc3ccc(C(F)(F)F)cc3)ccc2O1,-64,-61,?,85,108*,117*,104*
C[C@@H]1CN([C@@H](C)CO)S(=O)(=O)c2ccc(C#CCN(C)C)cc2O[C@@H]1CN(C)Cc1ccccn1,-30,-2,?,82,68,31,28*
C/C=C/c1ccc([C@@H]2[C@H](CO)N3CCCCN(S(=O)(=O)c4ccccc4)C[C@@H]23)cc1,-64,-2,69,.,.,.,.
CNC[C@H]1Oc2c(NC(=O)C3CC3)cccc2C(=O)N([C@H](C)CO)C[C@H]1C,39,-3,-10,.,.,.,.
O=C(C[C@H]1CC[C@@H]2[C@H](COC[C@@H](O)CN2CCC(F)(F)F)O1)NCC1CCCCC1,13,4,107*,32,6,21,24
C[C@H]1CN([C@@H](C)CO)C(=O)c2cccc(NC(=O)c3nc4ccccc4s3)c2O[C@H]1CN(C)Cc1ccc(-c2ccccc2)cc1,-18,4,102*,102*,83,25,22
C[C@H]1CN([C@@H](C)CO)S(=O)(=O)c2ccc(C#Cc3ccccc3)cc2O[C@@H]1CN(C)C(=O)Nc1ccccc1,-45,29,119*,102*,67,-19,40*
SMILES,Pf Dd2 inh,C diff HTS,T cruzi growth-1,T cruzi growth-2,T cruzi growth-3,NIH3T3 tox,NIH3T3 tox 2
COc1ccc2c3c(n(C)c2c1)[C@H](CO)N(CC1CC1)CC31CCN(C(=O)c2ccc(F)cc2)CC1,-72,4,.,.,.,.,.
O=C(C1CCOCC1)N1C[C@H]2[C@@H](c3ccccc31)[C@H](CO)N2C(=O)Nc1cccc(F)c1,-10,4,9,.,.,.,.
COc1ccccc1C#Cc1ccc2c(c1)O[C@@H](CN(C)Cc1ccccc1)[C@H](C)CN([C@@H](C)CO)S2(=O)=O,-66,14,119*,87,112*,45*,42*
c1ncc(-c2ccc(C3[C@@H]4CN(Cc5ccc6c(c5)OCO6)C[C@H]3N4)cc2)cn1 (stereo partly drawn),-32,-3,.,.,.,.,.
C[C@@H]1CN([C@@H](C)CO)S(=O)(=O)c2ccc(-c3ccccc3)cc2O[C@@H]1CN(C)Cc1cccc(F)c1,-69,-7,123*,92,112*,14,107*
C[C@H]1CN([C@@H](C)CO)S(=O)(=O)c2ccc(-c3ccncc3)cc2O[C@H]1CN(C)Cc1cncnc1,-7,0,104*,100*,77,?,34*
Cc1ccccc1S(=O)(=O)N1CC[C@H]2[C@H](CO)Nc3ccc(-c4ccccc4F)cc3[C@H]21,-7,3,109*,99*,31,43*,103*
COc1ccc2c3c([nH]c2c1)[C@@H](CO)N(C(=O)CN(C)C)CC31CCN(Cc2ccccc2)CC1,?,6,.,.,.,.,.
C[C@@H]1CN([C@@H](C)CO)C(=O)c2cc(C#Cc3ccccc3F)cnc2O[C@H]1CN(C)C(=O)Cc1ccncc1,-24,2,117,.,.,.,.
Cc1ccc(S(=O)(=O)Nc2ccc3c(c2)C(=O)N([C@H](C)CO)C[C@@H](C)[C@@H](CN(C)Cc2ccc4c(c2)OCO4)OCCCC[C@@H](C)O3)cc1,-74,-2,?,105*,81,29,102*
C[C@H](O)C#Cc1ccc2c(c1)O[C@H](CN(C)C(=O)Nc1ccccc1)[C@@H](C)CN([C@@H](C)CO)S2(=O)=O,-35,0,70,.,.,.,.
